From PubChem BioAssay AID1159580 (chemical genetic matrix, 2015)
Screen size: about 5,500 compounds; about 2,000 (36%) were called active. Another 18% or so got no clear call; they are omitted. Rule as the data show it: active = normalized growth mostly below about 0.91 (no sharp cut-off); inconclusive = no clear call, values can overlap the other calls; inactive = mostly above about 0.92. Some of the results follow.

Experiment: chemical genetic growth profiling, strain panel (AID 1159580);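 also: tested at 20 µM; growth read once vehicle control cultures reached saturation at 30 °C; 1 = growth at the plate median or of vehicle wells; lower values mean less growth of the strain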
Details: growth OD

Measured: normalized growth

COC(=O)C[C@H]1C(C)(C)[C@@H](O)[C@@H]2CC3=C4CC(O)O[C@@H](c5ccoc5)[C@]4(C)CCC3[C@@]1(C)C2=O (some centres not stated)
inactive: S. cerevisiae deletion strains, locus YJL187C, strain SWE1, hits give low values 1.03 | S. cerevisiae deletion strains, locus YJR066W, strain TOR1, hits give low values 0.962 | S. cerevisiae deletion strains, locus YJR075W, strain HOC1, hits give low values 0.99 | S. cerevisiae deletion strains, locus YKL009W, strain mrt4, hits give low values 0.985 | S. cerevisiae deletion strains, locus YKL068W, hits give low values 0.98 | S. cerevisiae deletion strains, locus YKL085W, strain MDH1 (second series), hits give low values 0.99 | S. cerevisiae deletion strains, locus YKL085W, strain MDH1, hits give low values 0.99 | S. cerevisiae deletion strains, locus YKL160W, strain elf1, hits give low values 0.998 | S. cerevisiae deletion strains, locus YKL190W, strain CNB1, hits give low values 1 | S. cerevisiae deletion strains, locus YKR001C, strain vps1, hits give low values 0.98 | S. cerevisiae deletion strains, locus YKR026C, strain gcn3, hits give low values 1.02 | S. cerevisiae deletion strains, locus YKR091W, strain srl3, hits give low values 1.01 | S. cerevisiae deletion strains, locus YLL001W, strain dnm1, hits give low values 0.994 | S. cerevisiae deletion strains, locus YLL026W, hits give low values 1.02 | S. cerevisiae deletion strains, locus YLL041C, strain sdh2, hits give low values 1.02 | S. cerevisiae deletion strains, locus YLR027C, strain aat2, hits give low values 1.04 | S. cerevisiae deletion strains, locus YLR039C, strain RIC1, hits give low values 0.981 | S. cerevisiae deletion strains, locus YLR058C, strain SHM2, hits give low values 1 | S. cerevisiae deletion strains, locus YLR102C, strain apc9, hits give low values 0.99 | S. cerevisiae deletion strains, locus YLR113W, strain HOG1, hits give low values 0.971 | S. cerevisiae deletion strains, locus YLR221C, strain rsa3, hits give low values 1.06 | S. cerevisiae deletion strains, locus YLR258W, strain gsy2, hits give low values 0.99 | S. cerevisiae deletion strains, locus YLR262C, strain YPT6 (second series), hits give low values 1.01 | S. cerevisiae deletion strains, locus YLR268W, strain sec22, hits give low values 1.02 | S. cerevisiae deletion strains, locus YLR320W, strain mms22, hits give low values 1.06 | S. cerevisiae deletion strains, locus YLR342W, strain FKS1, hits give low values 1.02 | S. cerevisiae deletion strains, locus YLR357W, strain rsc2, hits give low values 1.04 | S. cerevisiae deletion strains, locus YLR370C, strain arc18, hits give low values 1 | S. cerevisiae deletion strains, locus YLR371W, strain rom2, hits give low values 0.96 | S. cerevisiae deletion strains, locus YLR384C, strain iki3, hits give low values 0.999 | S. cerevisiae deletion strains, locus YLR418C, strain cdc73, hits give low values 0.946 | S. cerevisiae deletion strains, locus YML016C, strain PPZ1, hits give low values 1.01 | S. cerevisiae deletion strains, locus YML032C, strain rad52, hits give low values 0.983 | S. cerevisiae deletion strains, locus YML120C, strain ndi1, hits give low values 0.995 | S. cerevisiae deletion strains, locus YML124C, strain tub3, hits give low values 0.981 | S. cerevisiae deletion strains, locus YMR058W, strain fet3, hits give low values 1.04 | S. cerevisiae deletion strains, locus YMR078C, strain ctf18, hits give low values 0.957 | S. cerevisiae deletion strains, locus YMR125W, strain sto1, hits give low values 1.02 | S. cerevisiae deletion strains, locus YMR129W, hits give low values 1.02 | S. cerevisiae deletion strains, locus YMR205C, strain PFK2, hits give low values 1.03 | S. cerevisiae deletion strains, locus YMR223W, strain ubp8, hits give low values 0.988 | S. cerevisiae deletion strains, locus YMR231W, strain pep5, hits give low values 1.02 | S. cerevisiae deletion strains, locus YMR263W, strain SAP30, hits give low values 0.983 | S. cerevisiae deletion strains, locus YMR307W, strain GAS1, hits give low values 1.09 | S. cerevisiae deletion strains, locus YNL067W, strain RPL9B, hits give low values 0.967 | S. cerevisiae deletion strains, locus YNL071W, strain lat1, hits give low values 1 | S. cerevisiae deletion strains, locus YNL153C, strain GIM3, hits give low values 0.978 | S. cerevisiae deletion strains, locus YNL183C, strain NPR1, hits give low values 0.987 | S. cerevisiae deletion strains, locus YNL209W, strain ssb2, hits give low values 1 | S. cerevisiae deletion strains, locus YNL233W, strain BNI4, hits give low values 1.02 | S. cerevisiae deletion strains, locus YNL248C, strain rpa49, hits give low values 1.05 | S. cerevisiae deletion strains, locus YNL250W, strain rad50, hits give low values 0.944 | S. cerevisiae deletion strains, locus YNL271C, strain bni1, hits give low values 0.981 | S. cerevisiae deletion strains, locus YNL298W, strain CLA4, hits give low values 0.981 | S. cerevisiae deletion strains, locus YNL307C, strain MCK1, hits give low values 0.994 | S. cerevisiae deletion strains, locus YNL322C, strain KRE1 (second series), hits give low values 1.04 | S. cerevisiae deletion strains, locus YNR049C, strain mso1, hits give low values 1.01 | S. cerevisiae deletion strains, locus YNR052C, strain pop2, hits give low values 0.975 | S. cerevisiae deletion strains, locus YOL006C, strain TOP1, hits give low values 1.12 | S. cerevisiae deletion strains, locus YOL012C, strain htz1 0.701 | S. cerevisiae deletion strains, locus YOL147C, strain pex11, hits give low values 0.985 | S. cerevisiae deletion strains, locus YOR001W, strain rrp6, hits give low values 1.06 | S. cerevisiae deletion strains, locus YOR061W, strain CKA2, hits give low values 1 | S. cerevisiae deletion strains, locus YOR069W, strain VPS5, hits give low values 1.01 | S. cerevisiae deletion strains, locus YOR070C, strain gyp1, hits give low values 1.02 | S. cerevisiae deletion strains, locus YOR080W, strain dia2, hits give low values 1.03 | S. cerevisiae deletion strains, locus YOR083W, strain WHI5, hits give low values 0.988 | S. cerevisiae deletion strains, locus YOR106W, strain vam3, hits give low values 0.954 | S. cerevisiae deletion strains, locus YOR136W, strain idh2, hits give low values 0.999 | S. cerevisiae deletion strains, locus YOR144C, strain elg1, hits give low values 0.99 | S. cerevisiae deletion strains, locus YOR184W, strain ser1, hits give low values 1.03 | S. cerevisiae deletion strains, locus YOR231W, strain MKK1, hits give low values 0.983 | S. cerevisiae deletion strains, locus YOR265W, strain rbl2, hits give low values 1 | S. cerevisiae deletion strains, locus YOR270C, strain vph1, hits give low values 1.05 | S. cerevisiae deletion strains, locus YOR290C, strain snf2, hits give low values 0.953 | S. cerevisiae deletion strains, locus YOR316C, strain cot1, hits give low values 0.985 | S. cerevisiae deletion strains, locus YPL051W, strain arl3, hits give low values 1.04 | S. cerevisiae deletion strains, locus YPL078C, strain atp4, hits give low values 0.976 | S. cerevisiae deletion strains, locus YPL106C, strain sse1, hits give low values 1.04 | S. cerevisiae deletion strains, locus YPL240C, strain hsp82, hits give low values 1.01 | S. cerevisiae deletion strains, locus YPL256C, strain CLN2, hits give low values 1.01 | S. cerevisiae deletion strains, locus YPR119W, strain clb2, hits give low values 0.977 | S. cerevisiae deletion strains, locus YPR141C, strain kar3, hits give low values 0.977 | S. cerevisiae deletion strains, locus YPR163C, strain tif3, hits give low values 0.989 | S. cerevisiae deletion strains, locus YPR167C, strain met16, hits give low values 0.971 | S. cerevisiae deletion strains, strain wtn01, hits give low values 1 | S. cerevisiae strains, strain wild type, hits give low values 1.03
